# Reference: PubChem BioAssay
# Several values for one entry are separate records, joined by “and”; a condition that tells them apart may be missing. Equal values may be shown once. Activity calls are given as the source filed them.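 The calls were made as follows, unless noted: active = normalized viability below 100% at a tested concentration; inactive = the rest.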
# Experiments:
# [1] = Wnt pathway potentiators raising nuclear beta-catenin – imaging, WNT3A-conditioned medium, mouse C2C12, NPC library, primary screen (AID 1117326; in the data active = nuclear beta-catenin stimulation mostly above about 4.2%, no sharp cut-off; inactive = mostly below about 10%); conditions: stronger effect = higher value
# [2] = stimulators of insulin release from INS-1E, primary screen, cell-based, 5 mM glucose, NPC library (AID 1117329;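 active = compound raises insulin release from rat beta cells at 5 mM glucose, no numeric limit stated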); conditions: rat INS-1E insulin secretion, at 10 µM, stronger effect = higher value
# [3] = growth inhibition of GSK3B-pretreated HCT116 cells – cell-based, CellTiter-Glo, 0.2 to 20 µM (AID 1117336;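 active = compounds lowering colon cancer cell viability after pretreatment blocking the GSK3B kinase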); conditions: HCT116 viability after GSK3B inhibitor, at 20 µM, stronger effect = higher value
# [4] = inhibition of endothelial tube formation, primary screen, imaging, VEGF stimulated, CD31 staining, tube area, NPC library (AID 1117340;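 active = compound that reduces growth-factor-driven endothelial tube area in a mixed cell culture, no cutoff stated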); conditions: VEGF-stimulated ADSC/ECFC co-culture, at 10 µM, stronger effect = higher value
# [5] = GLP1 release stimulators, primary, NCI-H716, NPC library (AID 1117341;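 active = compound raises GLP1 secretion from the human gut endocrine cells, with no numeric limit stated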); conditions: NCI-H716 cells, at 10 µM, stronger effect = higher value
# [6] = HCT116 colon cancer cell growth inhibition, primary screen, CellTiter-Glo luminescence, NPC library (AID 1117342;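 active = compounds that lower survival of HCT116 colon cancer cells in the luminescence readout, no numeric limit stated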); conditions: at 20 µM (top of the series)
# [7] = reduced SW480 viability measured with CellTiter-Glo, NPC library, primary (AID 1117343;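 active = compounds that lower viability of the colon cancer cells in the luminescence readout, with no numeric limit stated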); conditions: CellTiter-Glo luminescence; at 20 µM (top of the series)
# [8] = NPC library primary testing for decreased DLD-1 cell viability via CellTiter-Glo (AID 1117346;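 active = compounds that lower survival of DLD-1 colon cancer cells in the luminescence readout, no cutoff given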); conditions: DLD-1 viability, CellTiter-Glo luminescence; at 20 µM (top of the series)
# [9] = molecular target: 6-phosphogluconate dehydrogenase, decarboxylating (Homo sapiens) (UniProt P52209); assay: inhibition of human phosphogluconate dehydrogenase – biochemical, recombinant enzyme, NADPH absorbance, primary screen (AID 1159550;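 active = at least 20% inhibition of 6-phosphogluconate dehydrogenase activity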); conditions: recombinant 6PGD, NADPH absorbance 341 nm; at 10 µM; stronger effect = higher value
# Chain of 6-phosphogluconate dehydrogenase, decarboxylating (Homo sapiens) (P52209 whole entry, looked up): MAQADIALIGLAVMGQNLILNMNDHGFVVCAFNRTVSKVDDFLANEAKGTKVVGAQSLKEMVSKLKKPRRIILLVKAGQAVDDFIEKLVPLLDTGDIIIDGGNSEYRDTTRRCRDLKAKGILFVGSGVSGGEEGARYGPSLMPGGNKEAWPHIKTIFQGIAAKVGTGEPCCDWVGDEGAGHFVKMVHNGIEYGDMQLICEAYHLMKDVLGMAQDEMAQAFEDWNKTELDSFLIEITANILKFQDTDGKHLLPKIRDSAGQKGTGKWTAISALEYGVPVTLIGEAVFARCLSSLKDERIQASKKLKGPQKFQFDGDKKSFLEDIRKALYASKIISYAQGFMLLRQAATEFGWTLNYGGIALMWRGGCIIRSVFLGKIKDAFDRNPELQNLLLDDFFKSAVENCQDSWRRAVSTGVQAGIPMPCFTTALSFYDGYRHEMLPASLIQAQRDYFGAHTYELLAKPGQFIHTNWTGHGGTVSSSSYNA
# [10] = modulation of C. elegans fzo-1 (AID 1259413; call rule not given here;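 also: fzo-1 mutant C. elegans worms in liquid wells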); conditions: C. elegans fzo-1 modulator screen, mean read-out; stronger effect = higher value
# [11] = EMT-state selective cytotoxicity in co-culture – imaging, PC-3E GFP, TEM4-18 mCherry, primary screen (AID 1345086;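 active = compounds killing one labelled cell type while sparing the other, by normalised counts and ratio limits, not self-fluorescent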;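 as to all read-outs here: cells exposed to compound for 72 h before imaging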;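 as to red/green cell ratio (normalised): normalised mesenchymal count divided by normalised epithelial count so high means epithelial killing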); conditions: PC-3E GFP / TEM4-18 mCherry co-culture, imaging cell counts, at 1 µM; for red/green cell ratio (normalised): actives lie on both sides, counts scaled to control wells, 1 = unselective
# [12] = MELAS cybrid and Rieske KO viability enhancers – cell-based, MELAS cybrids, Rieske KO mouse fibroblasts, CellTiter-Glo, primary screen (AID 1508586;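 active = mean z-score across replicates of 1.96 or higher in either the MELAS or the Rieske mutant cell line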;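 also: z relative to plate mean and SD of compound and empty wells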); conditions: low glucose
# [13] = molecular target: NAD(+) hydrolase SARM1 (Homo sapiens) (UniProt Q6SZW1); assay: blocking NAD cleavage by SARM1 SAM-TIR – cell lysate, NAD-Glo luminescence (AID 1508614;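 active = compound whose remaining NAD level is above about 45 nM, limit read from the data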;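 also: higher remaining NAD means stronger inhibition of SARM1 NADase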); conditions: SAM-TIR HEK293T lysate NADase, at 1 µM, stronger effect = higher value
# Chain of NAD(+) hydrolase SARM1 (Homo sapiens) (Q6SZW1 whole entry, looked up, the tested form may be a part): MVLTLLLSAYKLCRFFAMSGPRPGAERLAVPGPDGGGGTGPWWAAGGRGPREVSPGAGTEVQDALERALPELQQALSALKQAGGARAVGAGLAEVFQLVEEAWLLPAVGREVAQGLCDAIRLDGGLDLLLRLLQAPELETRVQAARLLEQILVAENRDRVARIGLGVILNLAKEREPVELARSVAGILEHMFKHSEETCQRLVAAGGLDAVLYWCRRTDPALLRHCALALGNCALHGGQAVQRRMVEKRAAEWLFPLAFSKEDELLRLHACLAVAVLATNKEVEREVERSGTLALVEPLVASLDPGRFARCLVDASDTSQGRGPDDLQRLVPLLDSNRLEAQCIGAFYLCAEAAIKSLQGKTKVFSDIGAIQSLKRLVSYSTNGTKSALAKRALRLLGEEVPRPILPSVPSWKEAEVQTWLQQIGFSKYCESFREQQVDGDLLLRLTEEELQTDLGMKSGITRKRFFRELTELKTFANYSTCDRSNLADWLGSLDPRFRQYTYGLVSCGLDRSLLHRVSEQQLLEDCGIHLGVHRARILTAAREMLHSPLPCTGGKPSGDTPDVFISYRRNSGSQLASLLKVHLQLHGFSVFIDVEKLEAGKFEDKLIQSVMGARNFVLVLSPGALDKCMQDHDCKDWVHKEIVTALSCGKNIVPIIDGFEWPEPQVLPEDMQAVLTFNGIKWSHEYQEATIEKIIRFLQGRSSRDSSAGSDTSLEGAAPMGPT
# [14] = molecular target: Mitogen-activated protein kinase 7 (Homo sapiens) (UniProt Q13164); assay: Gal4-ERK5 driven luciferase induction – cell-based, HTS, primary screen (AID 1508626;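 active = luciferase signal above three times the same-plate solvent-only control wells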;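 also: luciferase driven by Gal4-ERK5 fusion binding five Gal4 sites before minimal TATA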); conditions: HeLa Gal4-ERK5 transactivation, 18 h, at 5 µM, stronger effect = higher value
# Chain of Mitogen-activated protein kinase 7 (Homo sapiens) (Q13164 whole entry, looked up, the tested form may be a part): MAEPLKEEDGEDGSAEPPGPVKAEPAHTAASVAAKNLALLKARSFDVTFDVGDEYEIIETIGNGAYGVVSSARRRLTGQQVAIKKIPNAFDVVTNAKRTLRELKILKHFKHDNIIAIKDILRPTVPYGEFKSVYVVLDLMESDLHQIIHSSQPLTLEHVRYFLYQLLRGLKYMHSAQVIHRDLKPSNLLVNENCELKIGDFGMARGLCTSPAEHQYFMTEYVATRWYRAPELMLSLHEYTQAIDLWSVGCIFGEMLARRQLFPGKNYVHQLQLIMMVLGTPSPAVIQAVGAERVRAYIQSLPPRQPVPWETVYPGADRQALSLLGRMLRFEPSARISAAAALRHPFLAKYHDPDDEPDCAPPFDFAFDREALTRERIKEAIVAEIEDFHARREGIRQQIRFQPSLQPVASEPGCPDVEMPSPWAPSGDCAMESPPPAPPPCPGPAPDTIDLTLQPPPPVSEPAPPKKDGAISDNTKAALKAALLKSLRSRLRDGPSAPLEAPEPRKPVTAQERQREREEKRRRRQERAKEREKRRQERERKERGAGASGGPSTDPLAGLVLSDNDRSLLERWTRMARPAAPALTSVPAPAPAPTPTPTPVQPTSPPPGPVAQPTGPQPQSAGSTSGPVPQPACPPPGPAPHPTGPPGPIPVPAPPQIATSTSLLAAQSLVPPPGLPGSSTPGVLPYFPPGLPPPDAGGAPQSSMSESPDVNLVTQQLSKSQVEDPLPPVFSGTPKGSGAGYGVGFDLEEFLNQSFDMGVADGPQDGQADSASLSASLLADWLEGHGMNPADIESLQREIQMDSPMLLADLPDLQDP
# F380Y = assay: BK channel mutant inhibitors and activators – cell-based, U2OS BacMam, thallium flux, beta subunits, selectivity assay, profiling panel (AID 1259406;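 active = thallium flux through the channel raised or lowered by more than 3 SD from vehicle-only wells, actives on both sides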;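 also: initial slope of Thallos dye fluorescence rise after thallium is added; log ratio against the mean of 0.3% DMSO vehicle wells on the same plate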); conditions: U2OS BacMam BK variants, at 30 µM
# F380Y/beta1 = assay: as above; conditions: U2OS BacMam BK variants, at 30 µM
# F380Y/beta2Delta = assay: as above; conditions: U2OS BacMam BK variants, at 30 µM
# [15] = drug combination growth inhibition, ovarian cancer – cell-based, oncology-focused library, rucaparib conditional, profiling panel (AID 1508598); conditions: patient-derived ovarian cancer cells, CellTiter-Glo viability, 144 h, stronger effect = lower value
# [16] = measured here: epithelial PC-3E GFP cell survival
# [17] = measured here: mesenchymal TEM4-18 mCherry cell survival
# [18] = MELAS cybrid survival, CellTiter-Glo 48 h, stronger effect = higher value
# [19] = Rieske KO mouse fibroblast survival, CellTiter-Glo 72 h
structure (smiles),measurement,setting,value
CC[C@H](C)C(=O)O[C@H]1C[C@@H](C)C=C2C=C[C@H](C)[C@H](CC[C@@H]3C[C@@H](O)CC(=O)O3)[C@H]21,nuclear beta-catenin stimulation,[1]; at 10 µM,13.1% (inactive)
same,nuclear beta-catenin stimulation,"[1]; stimulation, at 2 µM",4.2%
same,insulin secretion stimulation,[2],6.6% (inactive)
same,viability decrease,[3],69.3% (active)
same,tube area decrease,[4],95.5% (active)
same,GLP1 secretion stimulation,[5],25% (active)
same,inhibition of viability,[6],56.9% (active)
same,viability decrease (inhibition),[7],87% (active)
same,viability decrease (inhibition),[8],36.2% (inactive)
same,inhibition,[9],-1.21% (inactive)
same,mean signal,[10],253 (inactive)
same,red/green cell ratio (normalised),[11],0.98 (inactive)
same,normalised cell number,[11]; [16],1.39
same,normalised cell number,[11]; [17],1.37
same,z-score,[12]; [18],-0.236 and -1.19 (inactive)
same,z-score,[12]; [19],2.23 and -0.0427
same,remaining NAD,[13],10 nM (inactive)
same,luciferase signal,[14],60 AU (inactive)
same,log fold change Tl+ flux,F380Y,0.184 (active)
same,log fold change Tl+ flux,F380Y/beta1,0.00194 (inactive)
same,log fold change Tl+ flux,F380Y/beta2Delta,0.0899 (active)
Oc1ccc(/C=C/c2cc(O)cc(O)c2)cc1,nuclear beta-catenin stimulation,[1]; at 10 µM,2.4% (inactive)
same,nuclear beta-catenin stimulation,"[1]; stimulation, at 2 µM",2.2%
same,insulin secretion stimulation,[2],0.1% (inactive)
same,viability decrease,[3],19% (inactive)
same,tube area decrease,[4],56.1% (active)
same,GLP1 secretion stimulation,[5],2.9% (inactive)
same,inhibition of viability,[6],65% (active)
same,viability decrease (inhibition),[7],75.5% (active)
same,viability decrease (inhibition),[8],35.3% (inactive)
same,inhibition,[9],0.743% (inactive)
same,mean signal,[10],256 (inactive)
same,red/green cell ratio (normalised),[11],1.06 (inactive)
same,normalised cell number,[11]; [16],0.97
same,normalised cell number,[11]; [17],1.04
same,luciferase signal,[14],84 AU (inactive)
same,log fold change Tl+ flux,F380Y,0.101 (inactive)
same,log fold change Tl+ flux,F380Y/beta1,0.199 (active)
same,log fold change Tl+ flux,F380Y/beta2Delta,0.155 (active)
O=C1CCC(N2C(=O)c3ccccc3C2=O)C(=O)N1 (configuration not stated),nuclear beta-catenin stimulation,[1]; at 10 µM,2.4% (inactive)
same,nuclear beta-catenin stimulation,"[1]; stimulation, at 2 µM",2.1%
same,insulin secretion stimulation,[2],0.6% (inactive)
same,viability decrease,[3],-12.6% (inactive)
same,tube area decrease,[4],5.6% (inactive)
same,GLP1 secretion stimulation,[5],-3.8% (inactive)
same,inhibition of viability,[6],6.9% (inactive)
same,viability decrease (inhibition),[7],11.1% (inactive)
same,viability decrease (inhibition),[8],53.7% (active)
same,inhibition,[9],-1.45% (inactive)
same,mean signal,[10],238 (inactive)
same,red/green cell ratio (normalised),[11],1.17 (inactive)
same,normalised cell number,[11]; [16],1.23
same,normalised cell number,[11]; [17],1.44
same,z-score,[12]; [18],-0.413 (inactive) and 0.577 (inactive) and -0.221 (inactive)
same,z-score,[12]; [19],-0.261 and 0.0412 and -1.15
same,viability,"[15]; at 0.000305 µM, OCI-C5x cells, with rucaparib 10 µM, 100% = cells with rucaparib alone",117% (inactive)
same,viability,"[15]; at 0.000305 µM, OCI-C5x cells, without rucaparib",95% (active)
same,viability,"[15]; at 0.000305 µM, OCI-P5x cells, with rucaparib 20 µM, 100% = cells with rucaparib alone",99.4% (active)
same,viability,"[15]; at 0.000305 µM, OCI-P5x cells, without rucaparib",103% (inactive)
same,viability,"[15]; at 0.00122 µM, OCI-C5x cells, with rucaparib 10 µM, 100% = cells with rucaparib alone",108% (inactive)
same,viability,"[15]; at 0.00122 µM, OCI-C5x cells, without rucaparib",102% (inactive)
same,viability,"[15]; at 0.00122 µM, OCI-P5x cells, with rucaparib 20 µM, 100% = cells with rucaparib alone",100% (inactive)
same,viability,"[15]; at 0.00122 µM, OCI-P5x cells, without rucaparib",109% (inactive)
same,viability,"[15]; at 0.00488 µM, OCI-C5x cells, with rucaparib 10 µM, 100% = cells with rucaparib alone",110% (inactive)
same,viability,"[15]; at 0.00488 µM, OCI-C5x cells, without rucaparib",99.5% (active)
same,viability,"[15]; at 0.00488 µM, OCI-P5x cells, with rucaparib 20 µM, 100% = cells with rucaparib alone",112% (inactive)
same,viability,"[15]; at 0.00488 µM, OCI-P5x cells, without rucaparib",106% (inactive)
same,viability,"[15]; at 0.0195 µM, OCI-C5x cells, with rucaparib 10 µM, 100% = cells with rucaparib alone",111% (inactive)
same,viability,"[15]; at 0.0195 µM, OCI-C5x cells, without rucaparib",109% (inactive)
same,viability,"[15]; at 0.0195 µM, OCI-P5x cells, with rucaparib 20 µM, 100% = cells with rucaparib alone",112% (inactive)
same,viability,"[15]; at 0.0195 µM, OCI-P5x cells, without rucaparib",111% (inactive)
same,viability,"[15]; at 0.0781 µM, OCI-C5x cells, with rucaparib 10 µM, 100% = cells with rucaparib alone",113% (inactive)
same,viability,"[15]; at 0.0781 µM, OCI-C5x cells, without rucaparib",104% (inactive)
same,viability,"[15]; at 0.0781 µM, OCI-P5x cells, with rucaparib 20 µM, 100% = cells with rucaparib alone",107% (inactive)
same,viability,"[15]; at 0.0781 µM, OCI-P5x cells, without rucaparib",115% (inactive)
same,viability,"[15]; at 0.313 µM, OCI-C5x cells, with rucaparib 10 µM, 100% = cells with rucaparib alone",114% (inactive)
same,viability,"[15]; at 0.313 µM, OCI-C5x cells, without rucaparib",109% (inactive)
same,viability,"[15]; at 0.313 µM, OCI-P5x cells, with rucaparib 20 µM, 100% = cells with rucaparib alone",112% (inactive)
same,viability,"[15]; at 0.313 µM, OCI-P5x cells, without rucaparib",119% (inactive)
same,viability,"[15]; at 1.25 µM, OCI-C5x cells, with rucaparib 10 µM, 100% = cells with rucaparib alone",114% (inactive)
same,viability,"[15]; at 1.25 µM, OCI-C5x cells, without rucaparib",103% (inactive)
same,viability,"[15]; at 1.25 µM, OCI-P5x cells, with rucaparib 20 µM, 100% = cells with rucaparib alone",116% (inactive)
same,viability,"[15]; at 1.25 µM, OCI-P5x cells, without rucaparib",117% (inactive)
same,viability,"[15]; at 5 µM, OCI-C5x cells, with rucaparib 10 µM, 100% = cells with rucaparib alone",116% (inactive)
same,viability,"[15]; at 5 µM, OCI-C5x cells, without rucaparib",108% (inactive)
same,viability,"[15]; at 5 µM, OCI-P5x cells, with rucaparib 20 µM, 100% = cells with rucaparib alone",114% (inactive)
same,viability,"[15]; at 5 µM, OCI-P5x cells, without rucaparib",115% (inactive)
same,remaining NAD,[13],10 nM (inactive)
same,luciferase signal,[14],36 AU (inactive)
same,log fold change Tl+ flux,F380Y,-0.00432 (inactive)
same,log fold change Tl+ flux,F380Y/beta1,-0.0788 (inactive)
same,log fold change Tl+ flux,F380Y/beta2Delta,-0.0091 (inactive)
